A short description of experiment [1]: Cell Viability - Hek293 (AID 427;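 active means compounds whose dose-response curve shows a full or clear partial loss of cell viability, called from curve shape rather than a numeric limit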;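 further: potency means the concentration at half of the fitted maximal effect; cells exposed to compound for 40 hours at 37 °C before reading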). As to conditions: qHTS. Summed up: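 Luminescent ATP read-out (CellTiter-Glo, 20 min RT) after 40 hr compound exposure at 37 °C in complete medium. Signal normalized to DMSO (basal) and 100 uM tamoxifen (100% inhibition); concentration-response fitted with the standard Hill equation to give AC50.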
The nature of experiment [2]: Cell Viability - H-4-II-E (AID 543).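 Further: cells exposed to compound for 40 hours; nearly all actives have a fitted effect of over 35% in size.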 Further: potency means the concentration at half of the fitted maximal effect. The method, boiled down:
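Cells seeded at 1500 per well and rested 5 hr; compounds added; 40 hr incubation at 37 °C; CellTiter-Glo added, 20 min at room temperature; luminescence read. Hill-equation fits gave AC50.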

Experiment [3] can be described thus: Cell Viability - Renal Proximal Tubule (AID 545).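 Further: cells exposed to compound for 40 hours; nearly all actives have a fitted effect of over 40% in size.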 Further: potency means the concentration at half of the fitted maximal effect.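 On activity change, negative = cytotoxicity: 0% = DMSO only and -100% = 100 µM tamoxifen.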 As to conditions: renal proximal tubule cells viability, primary cells of rat origin; activity change, negative = cytotoxicity: at 91.7 µM (top of the series). The method, boiled down:
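Rat kidney proximal tubule cells, freshly isolated; 1000 cells/well, 5 hr settle, compound 40 hr 37 °C. CellTiter-Glo 20 min RT, luminescence read. AC50 by standard Hill fit.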

A short description of experiment [4]: Cell Viability - LYMP2-004 (AID 966). Further: nearly all actives have a fitted effect of over 65% in size. Further: potency means the concentration at half of the fitted maximal effect.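 On activity change, negative = cytotoxicity: plate controls were DMSO only for no effect and tetraoctylammonium bromide control for full effect.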 Summed up:
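qHTS cytotoxicity: human lymphoblastoid line, 24 hr compound treatment, 37 C, complete medium. Viability read as cellular ATP via luciferase luminescence; tetraoctylammonium bromide served as positive control.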

Experiment [5] is described as follows: Cell Viability - LYMP2-005 (AID 967). Further: potency means the concentration at half of the fitted maximal effect. The method, boiled down:
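Steps: seed 2500 LYMP2-005 cells/well, incubate 5 h at 37 C, add compound, incubate 24 h at 37 C, add CellTiter-Glo, wait 30 min at RT, read luminescence. Concentration-response data fitted to Hill equation for AC50.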

A short description of experiment [6]: Cell Viability - LYMP2-009 (AID 968). Further: nearly all actives have a fitted effect of over 55% in size. Further: potency means the concentration at half of the fitted maximal effect.
The nature of experiment [7]: Cell Viability - LYMP2-015 (AID 971). Further: nearly all actives have a fitted effect of over 55% in size. Further: potency means the concentration at half of the fitted maximal effect. Summed up:
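Cells are seeded at 2500 per well and incubated 5 hr at 37 C. Compounds are added across a concentration series for 24 hr at 37 C. CellTiter-Glo is added, and luminescence is read after 30 min at room temperature.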

A short description of experiment [8]: Cell Viability - LYMP2-017 (AID 972).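 Further: cells exposed to compound for 24 hours at 37 °C; nearly all actives have a fitted effect of over 55% in size.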 Further: potency means the concentration at half of the fitted maximal effect. On activity change, negative = cytotoxicity: on the % scale 0 is the no-effect control and ±100 the full control effect. The method, boiled down:
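Cytotoxicity is scored as a concentration-dependent drop in cellular ATP in a human lymphoblastoid line after 24 hr treatment at 37 C. Values are AC50s from Hill-equation modelling.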

Experiment [9] can be described thus: Cell Viability - LYMP2-006 (AID 978).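 Further: cells exposed to compound for 24 hours; nearly all actives have a fitted effect of over 60% in size.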 Further: potency means the concentration at half of the fitted maximal effect. On activity change, negative = cytotoxicity: on the % scale 0 is the no-effect control and ±100 the full control effect. Summed up: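 qHTS, 1536-well; 2500 cells/well, 5 hr 37 C; cpd 24 hr 37 C; CellTiter-Glo 30 min RT; luminescence. Tetraoctylammonium bromide pos. ctrl. AC50 via Hill eqn.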
Experiment [10] in a line: Cell Viability - LYMP2-010 (AID 981).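 Further: cells exposed to compound for 24 hours at 37 °C; nearly all actives have a fitted effect of over 55% in size.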 Further: potency means the concentration at half of the fitted maximal effect. The method, boiled down:
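Steps: seed 2500 LYMP2-010 cells per well; incubate 5 hr at 37 C; add compound; incubate 24 hr at 37 C; add CellTiter-Glo, wait 30 min at room temperature; read luminescence. Concentration-response fitted to Hill equation for AC50.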

The nature of experiment [11]: qHTS assay for small molecule agonists of retinoid X receptor alpha signaling (AID 588544; calls by dose curve). As to conditions: HEK293T RXRa-UAS-bla, beta-lactamase reporter, 18 h; 530 nm emission. For orientation: Quantitative high-throughput screening tests each substance at several concentrations.
For experiment [12], the target named is Retinoic acid receptor RXR-alpha (Homo sapiens) (UniProt P19793). Described as above.
Retinoic acid receptor RXR-alpha (Homo sapiens), sequence (P19793 whole entry, looked up): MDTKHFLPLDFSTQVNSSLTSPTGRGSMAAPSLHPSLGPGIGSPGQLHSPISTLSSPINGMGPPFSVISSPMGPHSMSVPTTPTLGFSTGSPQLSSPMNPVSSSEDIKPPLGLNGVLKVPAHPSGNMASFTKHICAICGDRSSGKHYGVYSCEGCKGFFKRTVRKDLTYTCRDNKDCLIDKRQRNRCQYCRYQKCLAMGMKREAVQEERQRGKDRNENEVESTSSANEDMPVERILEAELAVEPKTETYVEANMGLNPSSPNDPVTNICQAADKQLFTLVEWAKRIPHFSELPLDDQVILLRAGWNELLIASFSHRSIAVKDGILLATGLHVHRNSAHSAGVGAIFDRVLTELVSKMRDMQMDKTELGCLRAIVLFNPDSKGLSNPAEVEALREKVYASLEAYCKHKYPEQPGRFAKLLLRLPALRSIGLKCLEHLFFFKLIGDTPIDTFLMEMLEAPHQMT
In experiment [13] the target is Thyroid hormone receptor beta (Homo sapiens) (UniProt P10828). In words: qHTS assay for small molecule agonists of thyroid hormone receptor beta signaling (AID 588545; calls by dose curve;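 further: 0% = DMSO only and 100% = 10 nM T3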). The method, boiled down: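 Beta-lactamase reporter activity under TR response element control is measured in HEK 293 cells after 18 hrs compound exposure. Signal is ratiometric CCF4 fluorescence, 460/530 nm.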
Thyroid hormone receptor beta (Homo sapiens), sequence (P10828 whole entry, looked up): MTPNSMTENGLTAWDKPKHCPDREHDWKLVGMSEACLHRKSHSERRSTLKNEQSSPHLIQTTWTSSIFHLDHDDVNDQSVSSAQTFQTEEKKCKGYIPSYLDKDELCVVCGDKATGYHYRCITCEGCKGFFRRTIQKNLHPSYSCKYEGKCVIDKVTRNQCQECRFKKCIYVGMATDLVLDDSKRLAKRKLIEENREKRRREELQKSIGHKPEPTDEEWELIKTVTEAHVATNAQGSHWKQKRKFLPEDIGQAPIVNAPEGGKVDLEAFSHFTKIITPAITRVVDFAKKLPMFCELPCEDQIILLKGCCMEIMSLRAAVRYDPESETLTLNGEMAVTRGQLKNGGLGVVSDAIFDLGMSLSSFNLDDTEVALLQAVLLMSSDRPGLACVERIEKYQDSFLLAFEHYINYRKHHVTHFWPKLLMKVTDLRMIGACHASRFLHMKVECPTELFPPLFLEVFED

The nature of experiment [14]: qHTS assay for small molecule disruptors of the mitochondrial membrane potential - 1 hr assay (AID 651754; calls by dose curve; further: nearly all actives have a fitted effect of over 35% in size; further: potency means the concentration at half of the fitted maximal effect). Summed up: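 Loss of mitochondrial potential shifts the cationic dye from red mitochondrial aggregates to green cytoplasmic monomers. Cells (HepG2) are treated with compound for 1 hr before a 30 min dye incubation at 37C.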
The nature of experiment [15]: qHTS assay for small molecule disruptors of the mitochondrial membrane potential - 5 hr assay (AID 651755; calls by dose curve; further: nearly all actives have a fitted effect of over 40% in size; further: potency means the concentration at half of the fitted maximal effect). Summed up:
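Membrane-potential dye readout: red aggregate (540 ex/590 em) versus green monomer (490 ex/535 em) fluorescence after 30 min dye loading, following 5 hr compound exposure at 37C of overnight-plated HepG2 cells.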

The nature of experiment [16]: qHTS assay for small molecule agonists of the antioxidant response element (ARE) signaling pathway measured by Nrf2-dependant transcriptional activity (AID 720636; active means well fitted curve in the direction sought with a large enough effect in the repeat runs; an effect the other way counts as inactive or inconclusive; further: % of control where 0% means no effect). The method, boiled down:
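Quantitative HTS format in HepG2 cells stably expressing an ARE-luciferase reporter; 16 hr compound treatment at 37 C, luciferase signal detected with ONE-Glo.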

Experiment [17] has as its target Nuclear receptor subfamily 1 group I member 2 (Rattus norvegicus) (UniProt Q9R1A7). The experiment can be described thus: qHTS assay for small molecule activators of the rat pregnane X receptor (rPXR) signaling pathway (AID 651751; call rule not given here; further: 0% is about no effect). As to conditions: rPXR reporter cells, luciferase (One-Glo), 24 h.
The nature of experiment [18]: Cell Viability - N2a (AID 540).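 Further: cells exposed to compound for 40 h at 37 °C; plate controls were DMSO alone for no effect and tamoxifen control for full effect; nearly all actives have a fitted effect of over 45% in size.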 As to conditions: N2a mouse neuroblastoma cell viability; activity change, negative = cytotoxicity: at 92.2 µM (top of the series). The method, boiled down:
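Cytotoxicity was scored as loss of cellular ATP in N2a cells, a mouse neuroblastoma line. Compounds are applied in a qHTS concentration series for 40 hr at 37 °C.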

The nature of experiment [19]: Cell Viability - SH-SY5Y (AID 544). As to conditions: SH-SY5Y neuroblastoma cell viability; viability change, negative = cytotoxic: at 92.2 µM (top of the series). Summed up:
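Cells were plated at 1500 per well and allowed 5 hr at 37 °C. Compounds were added across a concentration range and incubated 40 hr at 37 °C. CellTiter-Glo was added for 20 min at room temperature before luminescence reading.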

Experiment [20] can be described thus: MultiTox-Fluor Cytotoxicity Assay - LYMP1-002 - Dead Cells (AID 960). Further: nearly all actives have a fitted effect of over 60% in size. Further: potency means the concentration at half of the fitted maximal effect. The method, boiled down: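 Cells were plated, rested 5 hr, then treated with compound dilution series for 16 hr at 37 C. After adding substrate reagent and 60 min at room temperature, dead-cell protease fluorescence gave concentration-response curves fitted by the Hill equation.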

“And” between values parts separate entries of the source, which are not always exact repeats. Equal entries are not always repeated. Records with an inconclusive call do not appear. The source made the active and inactive calls. Unless noted, the call rests on the fitted dose curve; in most records, active means well fitted curve in the direction sought with a large enough effect; inconclusive means small, poorly fitted or top-dose-only effect, or another doubt; inactive means no such curve, though single readings can be large; an effect the other way counts as inactive or inconclusive.

Nuclear receptor subfamily 1 group I member 2 (Rattus norvegicus), sequence (Q9R1A7 whole entry, looked up): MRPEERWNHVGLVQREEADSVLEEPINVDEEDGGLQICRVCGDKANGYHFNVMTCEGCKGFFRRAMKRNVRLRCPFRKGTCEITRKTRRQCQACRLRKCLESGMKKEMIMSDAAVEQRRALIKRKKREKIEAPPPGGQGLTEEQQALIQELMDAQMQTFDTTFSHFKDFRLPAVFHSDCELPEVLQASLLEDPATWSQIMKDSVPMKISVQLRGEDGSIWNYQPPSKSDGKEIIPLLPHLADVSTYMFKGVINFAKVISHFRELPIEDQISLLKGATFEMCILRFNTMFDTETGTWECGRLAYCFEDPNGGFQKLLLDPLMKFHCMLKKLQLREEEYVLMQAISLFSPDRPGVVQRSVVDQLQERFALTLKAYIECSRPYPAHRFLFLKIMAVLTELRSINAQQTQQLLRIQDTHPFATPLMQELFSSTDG

For `Oc1c(Cl)cc(Cl)c(Cl)c1Cl`, the Potency in experiment [1] was > 92 µM (inactive); in [14], 42.2 µM (active); in experiment [15] it was 37.6 µM (active). The Potency result in experiment [2], in experiment [3], in [4], in experiment [5], in experiment [6] and in experiment [7] was “inactive” each time. Further, the Potency entry in experiment [8], in experiment [9], in experiment [10], in experiment [12], in experiment [13] and in experiment [16] was “inactive” throughout. Moreover, the max response in [11] was 23.7% and -14.7%; in experiment [17], -11.7% (inactive) and -1.19% (inactive).
As for `C[C@@H]1CC2(OC(O)[C@]3(C)O[C@H]23)O[C@H]2C[C@@]3(C)[C@@H]4CC[C@H]5C(C)(C)C(O[C@@H]6OC[C@@H](O)[C@H](O)[C@H]6O)CC[C@@]56C[C@@]46CC[C@]3(C)[C@@H]12` (stereo not given in full), the activity change, negative = cytotoxicity in experiment [18] is -12.9% (inactive). Besides, the Potency in experiment [3] was 31.6 µM (active). Besides, the Potency result in [5], in experiment [6], in [7], in experiment [8] and in [16] was “inactive” each time. Further, the max response in experiment [17] is -9.9% (inactive).
Regarding `C=CC(=O)OCCCCCCOC(=O)C=C`, in experiment [18], the activity change, negative = cytotoxicity was -110% (active). For the same compound, the Potency was 39.8 µM (active) in experiment [2]; 31.6 µM (active) in experiment [20]; 39.8 µM (active) in [4]; 39.8 µM (active) in [5]; 39.8 µM (active) in experiment [6]; 39.8 µM (active) in experiment [7]. The Potency in [8] is 39.8 µM (active); in experiment [9], 50.1 µM (active); in experiment [10], 39.8 µM (active). For the same compound, the viability change, negative = cytotoxic in experiment [19] was -98.1% (active). Also, the max response in [11] is 3.42%; in experiment [17], -2.77% (inactive) and -1.84% (inactive). For the same compound, the Potency result in [12], in [13], in experiment [14], in experiment [15] and in [16] was “inactive” in each case.
For `CCN(CC)c1ccc(N)cc1`, the activity change, negative = cytotoxicity in experiment [18] was -118% (active). For the same compound, the values for the Potency in experiment [2], in experiment [14] and in experiment [15] were 79.4 µM (active), 29.8 µM (active) and 29.8 µM (active), respectively. Also, the viability change, negative = cytotoxic in experiment [19] is -88.7% (active). The Potency result in [20] was “inactive”. In addition, the max response in experiment [17] is 3.24% (inactive).
On to `Oc1cc2c(cc1O)[C@H]1c3ccc(O)c(O)c3OC[C@@]1(O)C2`, for which the activity change, negative = cytotoxicity in experiment [18] was -91.8% (active). Besides, the viability change, negative = cytotoxic in [19] is -82.8% (active). Also, the Potency entry in experiment [20], in [12], in experiment [13], in experiment [14] and in experiment [15] was “inactive” each time. Besides, the Potency in experiment [4] was 31.6 µM (active); in experiment [6], 39.8 µM (active); in experiment [7], 25.1 µM (active); in experiment [8], 31.6 µM (active); in [9] it was 39.8 µM (active); in [10], 39.8 µM (active). For the same compound, the figures for the max response in experiment [11] and in experiment [17] were 5.74% and -8.86% (inactive), respectively.
As to `O=C(O)c1ccc([N+](=O)[O-])cc1`, the Potency in experiment [1] is > 92 µM (inactive). Moreover, the activity change, negative = cytotoxicity in experiment [18] is 9.32% (inactive). Also, the Potency entry in experiment [2], in [19], in experiment [3], in experiment [20], in experiment [4] and in [5] was “inactive” each time. The Potency result in experiment [6], in experiment [7], in [8], in [9], in experiment [10] and in experiment [12] was “inactive” throughout. Moreover, the Potency result in experiment [13], in experiment [14], in [15] and in [16] was “inactive” in each case. Also, the max response is -0.875% and -5.25% in [11]; -2.43% (inactive) and -1.7% (inactive) in [17].
For the compound `Nc1cc(C(=O)O)c(O)c(S(=O)(=O)O)c1`, the Potency in experiment [1] is > 92 µM (inactive). In addition, the activity change, negative = cytotoxicity in experiment [18] was -4.5% (inactive). Further, the Potency result in [2], in [19], in [3], in experiment [20], in experiment [4] and in [5] was “inactive” in each case. The Potency result in experiment [6], in [7], in experiment [8], in [9], in [10] and in experiment [12] was “inactive” throughout. Besides, the Potency entry in [13], in experiment [14], in experiment [15] and in experiment [16] was “inactive” each time. The max response is 11.2% in experiment [11] and 1.39% (inactive) in experiment [17].
